Out of some 190,000 compounds screened, about 1,900 (1%) were called active.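 The calls were made as follows: active = percentage of spot-positive cells more than 3 SD above its plate mean, without a fluorescence outlier flag or 80% toxicity; inconclusive = no clear call, values can overlap the other calls; inactive = the rest.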 Only a selection was taken, and actives are over-represented in it overall.
Experiment: GFP-LC3 puncta formation changes – imaging, high-content, MEF GFP-LC3, primary screen (AID 463193);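 as to % cells with GFP-LC3 spots: spot-positive cell cutoff set from DMSO-treated cells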;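 as to toxicity: cell loss after 18 h compound exposure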
Details: autophagy, at 10 µM; % cells with GFP-LC3 spots: stronger effect = higher value; toxicity: measured here: cell loss, nuclei count

SMILES	% cells with GFP-LC3 spots	toxicity
Fc1cc(Br)ccc1NC(=S)Nc1cccnc1	4.97% (inactive)	-1.9%
Cc1ccc(Nc2cc(C)nc3c(C)ccc([N+](=O)[O-])c23)cc1	9.29% (inactive)	15.4%
O=C(Nc1cccc([N+](=O)[O-])c1)Nc1ccc(Cl)cn1	1.56% (inactive)	15.9%
CCSc1nc(C)nc2c1oc1ccccc12	7.02% (inactive)	8.62%
N#Cc1c(-c2ccc(F)cc2)cc(C2CC2)nc1SCC(=O)c1cccs1	86.4% (active)	-1.55%
CN(c1ccccc1)c1ccc(/C=c2\s/c(=C(/C#N)C(=O)C(C)(C)C)n(Cc3ccco3)c2=O)cc1	71.3% (active)	-2.03%
O=C(O)CCN(Cc1ccccc1)S(=O)(=O)c1c(Cl)cccc1Cl	1% (inactive)	7.07%
Nc1[nH]c(=S)nc2nc(-c3ccccc3)c(-c3ccccc3)nc12	14.2% (inactive)	22.7%
Cc1nonc1NC(=O)CSc1nc2ccccc2cc1C#N	0.583% (inactive)	-8.81%
COc1ccc(-c2nc(N)sc2C2(O)C(=O)Nc3c(Br)cc(F)cc32)cc1OC (stereo unspecified)	1.66% (inactive)	-1.9%
CCCC(=O)n1nc(-c2ccccc2)nc1N	10.8% (inactive)	-5.17%
O=C(CCn1c(SCC(=O)c2ccccc2)nc2ccccc2c1=O)NCc1ccc(F)cc1	5.36% (inactive)	4.33%
Cc1c(NC(=O)/C=C/C(=O)O)cccc1[N+](=O)[O-]	8.95% (inactive)	-17.9%
CC(=O)n1c(C=Nc2ccccc2)c(O)c2ccccc21	6.01% (inactive)	-16%
CCCCNC(=O)CCn1c(=O)c2ccccc2n(Cc2cc(C)ccc2C)c1=O	8.22% (inactive)	-3.52%
COc1ccccc1CNC(=O)Cn1cc2c(n1)CCCC2	15.2% (active)	6.76%
Cc1ccc(NC2=C(Cl)C(=O)OC2OC(=O)c2ccccc2C)cc1 (stereo unspecified)	9.77% (inactive)	12.9%
Cc1ccc(CC(=O)Nc2ccc(OC(F)F)c(Cl)c2)cc1C	6.36% (inactive)	-11.9%
COc1ccccc1C1CC(=O)n2c(nc(-c3ccccc3)c2-c2ccccc2)S1 (stereo unspecified)	3.32% (inactive)	1.28%
S=C(NCc1cccnc1)Nc1ccc(Cl)cc1Cl	1.61% (inactive)	10%
COc1ccc(NC(=S)NCC2CCN(c3ccc(OC)cc3)C2)cc1 (stereo unspecified)	6.08% (inactive)	8.9%
CN1CCN(CC(=O)Nc2sc3c(c2C#N)CCC(C(C)(C)C)C3)CC1 (stereo unspecified)	41.9% (active)	29.1%
C=CCNC(=O)CCCOc1cccc(C)c1	10.7% (inactive)	16.1%
CCC(C)(C)NC(=O)/C=C/c1cc(OC)c(OC)c(S(=O)(=O)N2CCc3ccccc32)c1	11.3% (inactive)	20%
CCOC(=O)N1CC=C2C(C#N)=C(N)C(C#N)(C#N)[C@H](c3cccs3)[C@H]2C1	11.3% (inactive)	-6.29%
O=C(c1ccc(-n2cnnn2)cc1)N1CCN(C(c2ccccc2)c2ccccc2)CC1	1.42% (inactive)	13.6%
COc1ccc(C(=O)Nc2cccc(S(C)(=O)=O)c2)cc1	7.34% (inactive)	2.69%

SMILES	% cells with GFP-LC3 spots	toxicity
CC(=O)c1ccc(Oc2cc(C)nc(-n3nc(C)cc3C)n2)cc1	22.7% (active)	52.9%
Cn1c(N)c(C(=O)COC(=O)c2cnc(Cl)c(Cl)c2)c(=O)n(C)c1=O	0.712% (inactive)	15.7%
CC(=O)c1cc(NC(=O)c2ccccc2)c(=O)oc1/C=C/N(C)C	2.32% (inactive)	8.72%
O=C1CCCN1CCCNC(=S)Nc1ccc(F)c(Cl)c1	9.25% (inactive)	10.7%
COC(=O)c1c(C)[nH]c(C)c1-c1ccc([N+](=O)[O-])cc1	18.2% (inactive)	38.9%
CCOc1ccccc1NC(=O)c1cccnc1	1.43% (inactive)	1.42%
COc1cccc(NC(=S)N(CCc2c(C)[nH]c3ccccc23)Cc2ccco2)c1	9.78% (inactive)	16.6%
COc1ccc(N=Cc2c(O)[nH]c3ccccc23)cc1OC	20.4% (inactive)	0.85%
Oc1c(CN2CCN(c3ccc(F)cc3)CC2)cc(Cl)c2cccnc12	52% (active)	33.9%
COC(=O)c1nc2n(n1)C(c1ccc([N+](=O)[O-])cc1)C(C(=O)Nc1ccc(Cl)cc1)=C(C)N2 (stereo unspecified)	5.34% (inactive)	-5.39%
COc1ccc(/C=C/C(=O)NC(=S)NN2CCCCC2c2cccnc2)cc1 (stereo unspecified)	2.8% (inactive)	2.51%
CNc1nccc(-c2ccc(Cl)cc2)c1C#N	0.668% (inactive)	-6.73%
COc1ccc(OC)c(NC(=O)Cn2c(=O)oc3ccccc32)c1	18.4% (active)	3.57%
COC(=O)C1=C(NC(=O)C(C)(C)C)CCS1	5.79% (inactive)	-3.16%
CCOC(=O)N1CCN(S(=O)(=O)c2ccc(C(=O)Nc3ccc(F)cc3F)cc2)CC1	13.1% (active)	35.6%
CC(=O)c1sc(NC(=O)CCCOc2ccccc2C)nc1C	7.71% (inactive)	7.95%
CCc1nn(-c2cc(Oc3cccc4ccccc34)nc(-c3ccccc3)n2)c(N)c1C#N	19.2% (active)	-18%
COc1ccc(CC(=O)Nc2ccc(-c3nnc(-c4ccc(C)cc4)o3)cc2)cc1	39.9% (active)	9.61%
O=C(NNC1CC(=O)N(c2cccc(Cl)c2)C1=O)c1cccnc1 (stereo unspecified)	14.6% (inactive)	-11.8%
CCOc1ccc(N(CC(=O)NCCc2ccc(OC)cc2)S(C)(=O)=O)cc1	1.57% (inactive)	-14.4%
CC[C@H]1OC(=O)[C@H](C)[C@@H](O[C@H]2C[C@@](C)(OC)[C@@H](O)[C@H](C)O2)[C@H](C)[C@@H](O[C@@H]2O[C@H](C)C[C@H](N(C)C)[C@H]2O)[C@](C)(O)C[C@@H](C)[C@@H]2N[C@@H](COCCOC)O[C@H]([C@H]2C)[C@]1(C)O	10.6% (inactive)	20.5%
COc1ccc2[nH]c(C)c(CCN(Cc3cccs3)C(=S)Nc3ccccc3OC)c2c1	12.3% (inactive)	16.6%
CCc1ccc2c(c1)cc(CN(C(=S)Nc1ccccc1Cl)C1CC1)c1nnnn12	19.7% (active)	11.8%
Cc1occc1C(=O)N1CCCc2ccccc21	12.6% (inactive)	-3.33%
CCn1c(-c2cc(OC)ccc2OC)csc1=Nc1c(C)n(C)n(-c2ccccc2)c1=O	12.4% (active)	-0.744%
O=C(CCCN1C(=O)/C(=C/c2ccccc2)SC1=S)Nc1ccc(O)cc1	5.17% (inactive)	20.5%

From PubChem BioAssay AID463193 (University of Pittsburgh Molecular Library Screening Center, 2010)
